{
  "source": "paper PMC7862700",
  "about": "“An all-to-all approach to the identification of sequence-specific readers for epigenetic DNA modifications on cytosine”",
  "test_in_all_cases": "DAPPL (digital affinity profiling via proximity ligation, sequencing); 10 mM Tris-HCl pH 7.5, 50 mM NaCl, 1 mM DTT, 4% glycerol, room temperature, 30 min; GST-TFs on glutathione beads, 16-mer random dsDNA library, 0.1% formaldehyde crosslink after washing; high values mean tight binding",
  "key": {"FEV": {"target": "T1, FEV (Homo sapiens, UniProt Q99581 1-238)", "T1 sequence": "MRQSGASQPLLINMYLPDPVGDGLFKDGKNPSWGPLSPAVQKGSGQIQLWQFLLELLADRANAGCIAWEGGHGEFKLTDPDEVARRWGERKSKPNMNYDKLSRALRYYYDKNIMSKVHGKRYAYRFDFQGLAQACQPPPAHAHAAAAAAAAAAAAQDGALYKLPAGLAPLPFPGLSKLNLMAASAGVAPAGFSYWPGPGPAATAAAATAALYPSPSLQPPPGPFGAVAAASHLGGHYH", "conditions": "protein: recombinant; tags: N-terminal GST; dsDNA, one strand shown", "method_in_brief": "(§1)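 Pools of DNA-barcoded human transcription factors, expressed in yeast as GST fusions on glutathione beads and combined with a tag-only sample, were incubated with 200 nmole of a 16-mer random double-stranded DNA library. Incubation took 30 min at room temperature in Tris/NaCl/DTT/glycerol buffer and was followed by washing, 0.1% formaldehyde crosslinking, proximity ligation (BsaI/T4 ligase, 1 h, 37 °C), PCR amplification and sequencing on an Illumina NextSeq500. Binding signal is the ratio of a hexamer's read frequency for a factor to its frequency for the tag-only sample.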"}, "ETV5": {"target": "ETV5 (Homo sapiens, UniProt P41161 1-510)", "sequence (P41161 whole entry)": "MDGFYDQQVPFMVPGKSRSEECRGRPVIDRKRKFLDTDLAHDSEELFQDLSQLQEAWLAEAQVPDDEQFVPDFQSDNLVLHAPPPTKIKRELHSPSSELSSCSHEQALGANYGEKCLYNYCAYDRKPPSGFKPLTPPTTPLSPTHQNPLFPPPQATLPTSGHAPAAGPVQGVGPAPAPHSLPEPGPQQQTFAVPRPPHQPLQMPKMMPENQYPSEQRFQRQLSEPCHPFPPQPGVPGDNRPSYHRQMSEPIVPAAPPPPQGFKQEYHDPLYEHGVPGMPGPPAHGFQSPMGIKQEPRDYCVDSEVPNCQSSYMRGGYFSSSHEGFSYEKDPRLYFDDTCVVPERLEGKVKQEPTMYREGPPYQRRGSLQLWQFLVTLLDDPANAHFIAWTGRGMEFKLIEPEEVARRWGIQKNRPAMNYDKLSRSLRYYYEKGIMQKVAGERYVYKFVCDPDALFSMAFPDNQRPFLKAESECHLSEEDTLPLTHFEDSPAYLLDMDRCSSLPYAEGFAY", "conditions": "protein: recombinant; tags: N-terminal GST; dsDNA, one strand shown", "method_in_brief": "as §1"}, "HSF1": {"target": "HSF1 (Homo sapiens, UniProt Q00613 1-529)", "sequence (Q00613 whole entry)": "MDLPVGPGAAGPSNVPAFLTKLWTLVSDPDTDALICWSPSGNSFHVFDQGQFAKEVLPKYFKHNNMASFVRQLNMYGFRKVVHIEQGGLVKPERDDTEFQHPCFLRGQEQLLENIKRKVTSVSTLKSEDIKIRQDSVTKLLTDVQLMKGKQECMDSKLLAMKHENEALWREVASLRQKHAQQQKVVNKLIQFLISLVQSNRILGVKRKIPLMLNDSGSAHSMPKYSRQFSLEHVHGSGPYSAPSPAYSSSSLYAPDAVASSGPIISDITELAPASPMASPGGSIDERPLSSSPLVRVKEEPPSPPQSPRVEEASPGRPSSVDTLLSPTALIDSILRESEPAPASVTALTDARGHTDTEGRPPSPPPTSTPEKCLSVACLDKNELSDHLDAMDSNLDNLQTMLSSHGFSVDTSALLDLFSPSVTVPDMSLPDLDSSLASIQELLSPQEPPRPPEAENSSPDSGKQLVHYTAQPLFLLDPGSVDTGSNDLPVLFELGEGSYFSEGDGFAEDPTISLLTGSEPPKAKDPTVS", "conditions": "protein: recombinant; tags: N-terminal GST; chain copies: 3; dsDNA, one strand shown", "method_in_brief": "as §1"}, "SPIC": {"target": "T2, SPIC (Homo sapiens, UniProt Q8N5J4 1-248)", "T2 sequence": "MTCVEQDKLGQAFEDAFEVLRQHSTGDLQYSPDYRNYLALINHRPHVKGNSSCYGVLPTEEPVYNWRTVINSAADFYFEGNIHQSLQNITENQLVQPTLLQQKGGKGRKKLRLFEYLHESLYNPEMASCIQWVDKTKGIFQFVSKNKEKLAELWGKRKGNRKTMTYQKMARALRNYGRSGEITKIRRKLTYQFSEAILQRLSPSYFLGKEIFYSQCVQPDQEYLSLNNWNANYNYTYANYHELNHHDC", "conditions": "protein: recombinant; tags: N-terminal GST; dsDNA, one strand shown", "method_in_brief": "as §1"}, "ELF4": {"target": "ELF4 (Homo sapiens, UniProt Q99607 1-663)", "sequence (Q99607 whole entry)": "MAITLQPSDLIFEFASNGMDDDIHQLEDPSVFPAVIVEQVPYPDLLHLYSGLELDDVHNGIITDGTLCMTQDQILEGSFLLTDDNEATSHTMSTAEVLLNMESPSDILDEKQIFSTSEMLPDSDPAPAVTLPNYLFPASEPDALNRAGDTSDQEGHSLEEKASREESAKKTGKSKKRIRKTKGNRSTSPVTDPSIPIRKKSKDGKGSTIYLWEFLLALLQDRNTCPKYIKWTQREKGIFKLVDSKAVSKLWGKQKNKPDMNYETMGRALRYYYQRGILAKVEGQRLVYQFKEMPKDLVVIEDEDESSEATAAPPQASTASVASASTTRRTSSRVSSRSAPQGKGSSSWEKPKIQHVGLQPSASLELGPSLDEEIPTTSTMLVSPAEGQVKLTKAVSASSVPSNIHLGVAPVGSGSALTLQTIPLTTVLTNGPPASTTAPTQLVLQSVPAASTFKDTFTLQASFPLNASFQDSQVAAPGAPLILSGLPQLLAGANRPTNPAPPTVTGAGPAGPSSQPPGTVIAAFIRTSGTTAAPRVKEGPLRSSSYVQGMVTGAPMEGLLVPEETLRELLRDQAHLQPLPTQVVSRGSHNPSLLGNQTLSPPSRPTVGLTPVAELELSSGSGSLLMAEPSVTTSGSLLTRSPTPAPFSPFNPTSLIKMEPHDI", "conditions": "protein: recombinant; tags: N-terminal GST; dsDNA, one strand shown", "method_in_brief": "as §1"}, "ELK4": {"target": "T3, ELK4 (Homo sapiens, UniProt P28324-2 1-405)", "T3 sequence": "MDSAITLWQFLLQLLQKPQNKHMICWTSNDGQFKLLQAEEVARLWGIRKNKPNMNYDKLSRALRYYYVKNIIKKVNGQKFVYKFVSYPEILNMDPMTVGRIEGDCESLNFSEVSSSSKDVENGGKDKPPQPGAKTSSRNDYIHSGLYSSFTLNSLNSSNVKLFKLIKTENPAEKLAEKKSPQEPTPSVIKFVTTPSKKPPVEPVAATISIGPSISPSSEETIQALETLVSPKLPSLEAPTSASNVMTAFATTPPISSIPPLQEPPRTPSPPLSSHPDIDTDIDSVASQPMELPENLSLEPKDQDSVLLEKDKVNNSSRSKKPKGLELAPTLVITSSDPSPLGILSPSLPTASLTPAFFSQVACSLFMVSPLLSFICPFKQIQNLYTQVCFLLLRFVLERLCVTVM", "conditions": "protein: recombinant; tags: N-terminal GST; dsDNA, one strand shown", "method_in_brief": "as §1"}, "ETV2": {"target": "T4, ETV2 (Homo sapiens, UniProt O00321 1-342)", "T4 sequence": "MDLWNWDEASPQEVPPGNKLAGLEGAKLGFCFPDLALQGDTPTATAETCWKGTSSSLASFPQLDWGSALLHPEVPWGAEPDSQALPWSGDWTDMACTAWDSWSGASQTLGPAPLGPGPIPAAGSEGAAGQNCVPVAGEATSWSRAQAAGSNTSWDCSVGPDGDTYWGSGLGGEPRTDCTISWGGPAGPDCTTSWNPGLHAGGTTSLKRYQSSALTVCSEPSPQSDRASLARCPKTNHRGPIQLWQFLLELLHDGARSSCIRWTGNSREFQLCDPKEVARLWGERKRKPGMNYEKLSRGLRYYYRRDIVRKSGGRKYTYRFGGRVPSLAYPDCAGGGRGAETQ", "conditions": "protein: recombinant; tags: N-terminal GST; dsDNA, one strand shown", "method_in_brief": "as §1"}, "ELF3": {"target": "T5, ELF3 (Homo sapiens, UniProt P78545 1-371)", "T5 sequence": "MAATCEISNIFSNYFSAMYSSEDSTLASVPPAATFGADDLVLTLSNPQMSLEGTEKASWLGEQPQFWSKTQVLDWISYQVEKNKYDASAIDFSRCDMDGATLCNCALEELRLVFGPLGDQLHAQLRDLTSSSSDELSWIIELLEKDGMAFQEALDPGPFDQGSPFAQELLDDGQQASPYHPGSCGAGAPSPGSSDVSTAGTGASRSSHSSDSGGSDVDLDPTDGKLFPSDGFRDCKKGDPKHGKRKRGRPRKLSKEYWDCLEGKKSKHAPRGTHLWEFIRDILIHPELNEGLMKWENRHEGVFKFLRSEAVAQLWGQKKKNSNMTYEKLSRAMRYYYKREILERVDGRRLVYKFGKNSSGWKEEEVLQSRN", "conditions": "protein: recombinant; tags: N-terminal GST; dsDNA, one strand shown", "method_in_brief": "as §1"}, "CRX": {"target": "CRX (Homo sapiens, UniProt O43186 1-299)", "sequence (O43186 whole entry)": "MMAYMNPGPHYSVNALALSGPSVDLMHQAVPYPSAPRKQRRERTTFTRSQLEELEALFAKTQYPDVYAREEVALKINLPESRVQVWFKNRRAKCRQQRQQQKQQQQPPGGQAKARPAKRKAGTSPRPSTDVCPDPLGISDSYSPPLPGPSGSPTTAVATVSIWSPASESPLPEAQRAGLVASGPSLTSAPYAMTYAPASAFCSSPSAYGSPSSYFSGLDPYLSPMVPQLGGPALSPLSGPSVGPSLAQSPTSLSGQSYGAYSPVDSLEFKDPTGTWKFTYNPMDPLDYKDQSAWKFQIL", "conditions": "protein: recombinant; tags: N-terminal GST; dsDNA, one strand shown", "method_in_brief": "as §1"}, "ETV1": {"target": "ETV1 (Homo sapiens, UniProt P50549 1-477)", "sequence (P50549 whole entry)": "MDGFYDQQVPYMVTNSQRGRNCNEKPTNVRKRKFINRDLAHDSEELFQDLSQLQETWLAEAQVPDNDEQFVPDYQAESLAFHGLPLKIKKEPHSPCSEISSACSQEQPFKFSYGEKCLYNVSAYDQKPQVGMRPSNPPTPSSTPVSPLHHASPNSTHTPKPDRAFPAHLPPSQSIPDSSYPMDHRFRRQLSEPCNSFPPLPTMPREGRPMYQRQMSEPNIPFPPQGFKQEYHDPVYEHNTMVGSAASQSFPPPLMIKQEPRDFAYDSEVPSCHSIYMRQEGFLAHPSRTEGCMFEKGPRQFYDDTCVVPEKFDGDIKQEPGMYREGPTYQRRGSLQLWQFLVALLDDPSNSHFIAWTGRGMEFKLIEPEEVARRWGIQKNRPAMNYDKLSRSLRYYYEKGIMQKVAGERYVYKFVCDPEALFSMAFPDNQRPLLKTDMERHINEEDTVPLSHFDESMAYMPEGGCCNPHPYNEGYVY", "conditions": "protein: recombinant; tags: N-terminal GST; dsDNA, one strand shown", "method_in_brief": "as §1"}},
  "data": [
    {"sequence": "AAAATA", "values": [
      {"measurement": "binding signal", "setting": "FEV", "result": "1.15 fold enrichment (6-mer frequency, TF over GST control)"},
      {"measurement": "binding signal", "setting": "ETV5", "result": "1.17 fold enrichment (6-mer frequency, TF over GST control)"},
      {"measurement": "binding signal", "setting": "HSF1", "result": "1.34 fold enrichment (6-mer frequency, TF over GST control)"},
      {"measurement": "binding signal", "setting": "SPIC", "result": "1.16 fold enrichment (6-mer frequency, TF over GST control)"},
      {"measurement": "binding signal", "setting": "ELF4", "result": "1.17 fold enrichment (6-mer frequency, TF over GST control)"},
      {"measurement": "binding signal", "setting": "ELK4", "result": "1.19 fold enrichment (6-mer frequency, TF over GST control)"},
      {"measurement": "binding signal", "setting": "ETV2", "result": "1.21 fold enrichment (6-mer frequency, TF over GST control)"},
      {"measurement": "binding signal", "setting": "ELF3", "result": "1.06 fold enrichment (6-mer frequency, TF over GST control)"},
      {"measurement": "binding signal", "setting": "CRX", "result": "1.35 fold enrichment (6-mer frequency, TF over GST control)"},
      {"measurement": "binding signal", "setting": "ETV1", "result": "1.1 fold enrichment (6-mer frequency, TF over GST control)"}
    ]}
  ]
}
